Screens (PubChem)
In the library only some 8.8% were active in any assay of this set; here they are far more common.
HPGD block – HPGD (human) dehydrogenase inhibition; 150,000 compounds, 4.3% hits; purified HPGD, NADH fluorescence kinetic, PGE2 substrate; P15428; Potency, µM, for inactives: at the top dose activity change, negative = inhibition, hits mostly inhibitors; further: on the % scale 0 is the no-effect control and ±100 the full control effect
Target sequence (P15428 whole entry, looked up): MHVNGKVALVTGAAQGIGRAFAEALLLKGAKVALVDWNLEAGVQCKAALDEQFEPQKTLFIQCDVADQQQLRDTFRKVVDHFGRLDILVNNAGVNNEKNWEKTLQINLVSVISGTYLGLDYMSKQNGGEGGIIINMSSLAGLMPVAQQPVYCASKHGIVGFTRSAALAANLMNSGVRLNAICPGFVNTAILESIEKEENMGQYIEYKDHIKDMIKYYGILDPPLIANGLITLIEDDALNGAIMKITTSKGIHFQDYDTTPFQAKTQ
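NADH formation kinetics: reaction with 30 uM PGE2 and 1 mM NAD+ (final), 20 nM enzyme, Tris-HCl pH 8 with Tween 20, after 15 min compound preincubation at room temperature. Fluorescence change, last versus first of five reads.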
LMNA splice mod – changes lamin A minigene splicing in HeLa cells; HeLa LMNA splicing GFP/RFP minigene ratio, 48 h; Potency, µM (top dose mostly 46.1 µM), without a hit: at the highest dose ratio change, negative = inhibition, usual class: inhibitors; 200,000 compounds, 0.01% hits; active means well fitted inhibition curve with a large enough effect in the signal ratio, with a control signal flat, not every such curve was filed as active; inconclusive means small, poorly fitted or top-dose-only effect, or effect the other way, or a change in a side signal; the % refers to the signal ratio; further: on the % scale 0 is the no-effect control and ±100 the full control effect
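S3 HeLa cells stably expressing lamin A-EGFP splicing minigene plus DsRed2, 600 cells/well, 48 h compound exposure at 37C. Laser-scanning cytometry; analysed as GFP (500-530 nm)/RFP (575-640 nm) total intensity ratio; 0.5% DMSO vehicle.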
ALDH1A1 inh – blocks purified human ALDH1A1 activity | Purified ALDH1A1, NADH fluorescence, propionaldehyde substrate | Potency, µM (top dose mostly 75.3 µM), inactives show top-dose activity, negative = inhibition, usual class: inhibitors | 220,000 compounds, 7.3% hits;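 further: plate controls were no enzyme wells and a reference inhibitor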
Target sequence (P00352 whole entry, looked up): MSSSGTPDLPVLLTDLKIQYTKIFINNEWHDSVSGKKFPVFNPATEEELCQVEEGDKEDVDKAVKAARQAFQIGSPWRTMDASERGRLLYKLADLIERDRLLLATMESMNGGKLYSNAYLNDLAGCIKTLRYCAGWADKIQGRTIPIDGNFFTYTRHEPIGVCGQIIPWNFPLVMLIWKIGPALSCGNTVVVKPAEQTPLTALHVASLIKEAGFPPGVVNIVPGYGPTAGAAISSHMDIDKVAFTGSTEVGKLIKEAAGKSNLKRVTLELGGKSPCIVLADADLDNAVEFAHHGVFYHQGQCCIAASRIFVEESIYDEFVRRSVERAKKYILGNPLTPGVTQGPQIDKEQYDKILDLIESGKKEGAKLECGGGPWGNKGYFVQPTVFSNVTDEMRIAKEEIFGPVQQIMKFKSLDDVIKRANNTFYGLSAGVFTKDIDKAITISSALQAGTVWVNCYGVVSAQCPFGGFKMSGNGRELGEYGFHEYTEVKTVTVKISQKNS
HTT cytoprotect – cytoprotection in Huntington HTT-Q103 PC12 cell model; PC12 HTT-Q103 induced, cytoprotection, ATP luminescence, 40 h; 230,000 compounds, 0.14% hits; AID 1471; Potency, µM (doses to about 56.4 µM), without a hit: cytoprotection (ATP increase), most hits filed as activators; active means well fitted curve in the direction sought with a large enough effect; inconclusive means small, poorly fitted or top-dose-only effect, or another doubt; inactive means no such curve, though single readings can be large; an effect the other way counts as inactive or inconclusive; further: % of control where 0% means no effect; nearly all actives have a fitted effect of over 45% in size
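Stable PC12 Q103-GFP cells in serum-supplemented, phenol red-free DMEM; induction by tebufenozide at 100 nM final; compound dose series; cell viability quantified luminescently from ATP.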
HttQ103 aggreg – reduces HttQ103-GFP aggregates in PC12 cells | PC12 HttQ103-GFP aggregates, Acumen cytometry, 40 h | Potency, µM (highest dose often 46.1 µM), without a hit: at the top dose activity change, negative = inhibition, usual class: inhibitors | 220,000 compounds, 1.1% hits; active means well fitted curve in the direction sought with a large enough effect; inconclusive means small, poorly fitted or top-dose-only effect, or another doubt; inactive means no such curve, though single readings can be large; an effect the other way counts as inactive or inconclusive; further: on the % scale 0 is the no-effect control and ±100 the full control effect; nearly all actives have a fitted effect of over 60% in size
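PC12 cells stably carrying ecdysone-inducible HTT exon 1 Q103–GFP were induced with tebufenozide (100 nM final) and treated with library compounds in titration. GFP aggregates in lysates were counted by laser scanning cytometry.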
Starred values were filed as active, the others as inactive; ! = not active in a repeat; [ ] = dose if it differs, or a comment. Unless noted, the call rests on the fitted dose curve; in most records, active means well fitted inhibition curve with a large enough effect (not every such curve was filed as active); inconclusive means small, poorly fitted or top-dose-only effect, or another doubt; inactive means no such curve, though single readings can be large or run the other way. Potency means the concentration at half of the fitted maximal effect.

Results for CN(CCC(=O)O)C1=Nc2ccc(Cl)cc2C(c2ccccc2)=[N+]([O-])C1 ?
HPGD block: -5.2%; ALDH1A1 inh: 6.8%[13.5 µM]; HTT cytoprotect: 5.1%[10 µM]

Results for Cc1ccc(C(=O)NC(=S)NNS(=O)(=O)c2ccc(C)cc2)cc1 ?
HPGD block: 15.8µM*; LMNA splice mod: 7.9%; ALDH1A1 inh: -11.0%; HttQ103 aggreg: 29.3%

What do the screens show for `CN1CCN(c2ncc3ncc(=O)n(C)c3n2)CC1`?
LMNA splice mod: -1.0%; ALDH1A1 inh: inconclusive; HTT cytoprotect: inconclusive

Results for Cc1ccc(N2C(=O)NC(=O)/C(=C/c3cnn(-c4ccc(C)cc4)c3)C2=O)cc1 ?
HPGD block: inconclusive; LMNA splice mod: -6.4%; ALDH1A1 inh: 2.51µM*; HttQ103 aggreg: 9.5%

How did CC(O)C(C)OC(=O)[C@@H]1C[C@@H]2c3cccc4c3c(cn4C(C)C)C[C@H]2N(C)C1 (some centres not stated) do in these assays?
HPGD block: -15.7%; LMNA splice mod: -21.8%; ALDH1A1 inh: 1.78µM*!; HTT cytoprotect: -44.2%

What do the screens show for `[N-]=[N+]=CC(=O)CC[C@H](N)C(=O)O`?
HPGD block: -4.7%; ALDH1A1 inh: 3.4%[13.5 µM]; HTT cytoprotect: -18.1%[10 µM]

Results for CSc1ncc(/C=C2/C(=O)NC(=O)N(c3ccc(C)cc3)C2=O)cn1 ?
LMNA splice mod: 2.2%[46 µM]; ALDH1A1 inh: inconclusive; HTT cytoprotect: -18.1%; HttQ103 aggreg: 18.4%

What do the screens show for `Oc1cccc(Cl)c1`?
HPGD block: -7.0%; ALDH1A1 inh: 2.2%; HTT cytoprotect: 9.1%

Results for CCCCCCCCCc1ccc(O)cc1 ?
HPGD block: -4.7%; LMNA splice mod: inconclusive; ALDH1A1 inh: 100µM*; HTT cytoprotect: -54.0%

Results for Cc1cc(C)cc(N2C(=O)NC(=O)/C(=C\C=C\c3ccco3)C2=O)c1 ?
HPGD block: 10µM*; LMNA splice mod: inconclusive; ALDH1A1 inh: inconclusive; HTT cytoprotect: 11.3%[10 µM]; HttQ103 aggreg: inconclusive

How did CC(C)=CCCC1(C)C=Cc2c(O)c3c(c(CC=C(C)C)c2O1)OC12C(CC4CC1C(C)(C)OC2(C/C=C(/C)C(=O)O)C4O)C3=O (configuration not stated) do in these assays?
HPGD block: -19.5%; ALDH1A1 inh: inconclusive; HTT cytoprotect: 3.16µM*

How did Cc1ccc(N2C(=O)NC(=O)/C(=C/C=C/c3ccco3)C2=O)cc1 do in these assays?
HPGD block: 7.08µM*; LMNA splice mod: inconclusive; ALDH1A1 inh: inconclusive; HTT cytoprotect: -4.7%[10 µM]; HttQ103 aggreg: inconclusive

What do the screens show for `CC[C@H](CO)NC(=O)[C@@H]1C=C2c3cccc4c3c(cn4C)C[C@@H]2N(C)C1`?
HTT cytoprotect: -5.4%[1.9 µM]

Results for Cc1ccc(N2C(=O)NC(=O)/C(=C\c3cccn3C(C)(C)C)C2=O)cc1 ?
LMNA splice mod: 10.8%[46 µM]; ALDH1A1 inh: 0.562µM*; HTT cytoprotect: -18.7%; HttQ103 aggreg: 25.9%

How did c1ccc(N2CC3(CCNCC3)C2)nc1 do in these assays?
HPGD block: inconclusive; ALDH1A1 inh: inconclusive; HTT cytoprotect: 4.1%

What do the screens show for `CCOC(=O)CN(C#N)c1nc(N(C)C)nc(N(C)C)n1`?
ALDH1A1 inh: 10µM*; HTT cytoprotect: -24.1%; HttQ103 aggreg: -9.9%

How did O=C1NC(=O)N(c2ccccc2)C(=O)/C1=C\C=C\c1ccccc1 do in these assays?
LMNA splice mod: inconclusive; ALDH1A1 inh: 10µM*; HTT cytoprotect: -30.0%[10 µM]; HttQ103 aggreg: 1.5%[9.22 µM]

How did CCN(CC)C(=O)c1ccc2c(c1)C1C(Cl)C(Sc3ccccc3[N+](=O)[O-])CC1C(C(=O)O)N2 (configuration not stated) do in these assays?
ALDH1A1 inh: 25.1µM*; HTT cytoprotect: 20.6%[10 µM]; HttQ103 aggreg: 20.1%[9.22 µM]

What do the screens show for `CCCCCC[C@H]1C(=O)O[C@H](C)[C@H](NC(=O)c2cccc(NC=O)c2O)C(=O)O[C@@H](C)[C@@H]1OC(=O)CC(C)C`?
HPGD block: inconclusive; ALDH1A1 inh: inconclusive; HTT cytoprotect: -155.3%[1.9 µM]

Results for O=[N+]([O-])c1cccc(C2N3CCCN23)c1 (configuration not stated) ?
LMNA splice mod: inconclusive; ALDH1A1 inh: 3.1%; HTT cytoprotect: -2.3%; HttQ103 aggreg: 15.1%

How did CC(C)c1ccc(N2C(=O)NC(=O)/C(=C/C=C/c3ccco3)C2=O)cc1 do in these assays?
HPGD block: 3.16µM*; LMNA splice mod: 12.4%; ALDH1A1 inh: -9.0%; HttQ103 aggreg: inconclusive

Results for CCCCN1C(=O)/C(=C\c2ccco2)C(=O)N(CCc2ccccc2)C1=O ?
HPGD block: 31.6µM*; LMNA splice mod: 2.9%; ALDH1A1 inh: 3.3%; HTT cytoprotect: -11.7%; HttQ103 aggreg: 3.6%

How did Cc1ccc2c(c1Cl)NC(C(=O)O)C1CC(Sc3ccccc3[N+](=O)[O-])C(Cl)C21 (configuration not stated) do in these assays?
HTT cytoprotect: 1.8%[10 µM]; HttQ103 aggreg: -33.6%[9.22 µM]

Results for CC(C)N[C@@H](C)Cc1ccc(I)cc1 ?
HTT cytoprotect: 20.0%[1.9 µM]

Results for CCc1ccc(N2C(=O)NC(=O)/C(=C\C=C\c3ccco3)C2=O)cc1 ?
HTT cytoprotect: -29.8%[10 µM]; HttQ103 aggreg: 43.8%[9.22 µM]

Results for O=C(O)c1cccc2c1NC(c1cccc([N+](=O)[O-])c1)C1CC(Sc3ccccc3[N+](=O)[O-])C(Cl)C21 (configuration not stated) ?
LMNA splice mod: 5.2%[46 µM]; ALDH1A1 inh: 3.55µM*

How did NC1(P(=O)(O)O)CCCCC1 do in these assays?
HPGD block: -9.9%; ALDH1A1 inh: 3.7%[13.5 µM]; HTT cytoprotect: -13.2%[10 µM]

How did COc1c2c(c(CC=C(C)C)c3oc(=O)c(-c4ccc(O)cc4)c(O)c13)OC(C)(C)C=C2 do in these assays?
HPGD block: -17.0%; LMNA splice mod: inconclusive; ALDH1A1 inh: 2.3%

Results for O=C1NC(=O)N(Cc2ccccc2)C(=O)/C1=C\c1ccco1 ?
LMNA splice mod: inconclusive; ALDH1A1 inh: inconclusive; HTT cytoprotect: -3.1%[10 µM]; HttQ103 aggreg: 19.7%

How did Nc1ccc(-c2ccc(N)c(Cl)c2)cc1Cl do in these assays?
HPGD block: -9.7%; ALDH1A1 inh: inconclusive; HTT cytoprotect: -103.3%

What do the screens show for `CCc1ccc(N2NC(=O)/C(=C/C=C/c3ccco3)C2=O)cc1`?
HPGD block: -18.5%; LMNA splice mod: -11.6%; ALDH1A1 inh: 3.16µM*; HTT cytoprotect: 23.6%[10 µM]; HttQ103 aggreg: 19.7%

Results for CCCCN1C(=O)/C(=C/C=C/c2ccco2)C(=O)NC1=S ?
HPGD block: 10µM*; LMNA splice mod: -3.9%; ALDH1A1 inh: 15.8µM*; HTT cytoprotect: 3.6%[10 µM]; HttQ103 aggreg: 21.3%

Results for Cc1ccc(N2C(=O)NC(=O)/C(=C\c3cnc(-c4ccccc4)nc3)C2=O)cc1 ?
HPGD block: inconclusive; LMNA splice mod: -3.4%; ALDH1A1 inh: 8.91µM*; HTT cytoprotect: 24.5%[10 µM]; HttQ103 aggreg: 2.6%
